# The source made the active and inactive calls. Unless noted, no stated cut-off is given here; in the data, active means inhibition above about 80%; inactive means the rest.
# Legend:
# [1] = LFS_MB_P medulloblastoma growth inhibition, cell-based, chromothripsis tumors, cisplatin or BGB combos (AID 1671449); settings: LFS_MB_P medulloblastoma cells;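 further: cells exposed for 96 hours; 0% = vehicle DMSO and 100% = killing by high DMSO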
# [2] = HDN33 neuroblastoma growth inhibition, cell-based, chromothripsis tumors, cisplatin or BGB combos (AID 1671450); settings: HDN33 neuroblastoma cells, stronger effect = higher value;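 further: cells exposed to compound for four days; 0% = vehicle DMSO and 100% = cell killing by high DMSO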
# [3] = ICB984 medulloblastoma cell growth inhibition, synergistic combos for chromothripsis tumors, cisplatin or BGB combos (AID 1671451; call rule not given here;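 further: cells exposed for 96 hours before readout; 0% = vehicle DMSO and 100% = killing by high DMSO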); settings: ICB984 medulloblastoma cells, drug combinations, stronger effect = higher value
# [4] = LFS_MB_1R medulloblastoma cell growth inhibition, synergistic combos for chromothripsis tumors, cisplatin or BGB combos (AID 1671452); settings: LFS_MB_1R medulloblastoma cells, stronger effect = higher value;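 further: cells exposed for 96 hours before readout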
# [5] = HTB85 osteosarcoma cell growth inhibition, synergistic combos for chromothripsis tumors, BGB or cisplatin IC20 combos (AID 1671453); settings: HTB85 osteosarcoma cells, drug combinations, stronger effect = higher value;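 further: cells exposed for 96 hours before readout; 0% = vehicle DMSO and 100% = high DMSO killing control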
# [6] = CRL2098 osteosarcoma cell growth inhibition, synergistic combos for chromothripsis tumors, BGB or cisplatin IC20 combos (AID 1671454); settings: CRL2098 osteosarcoma cells, drug combinations, stronger effect = higher value;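 further: cells exposed for 96 h before readout; 0% = vehicle DMSO and 100% = killing by high DMSO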
# [7] = HD-MB03 medulloblastoma cell growth inhibition, synergistic combos for chromothripsis tumors, BGB or cisplatin IC20 combos (AID 1671455; in the data active means inhibition above about 83%;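 further: 0% = vehicle DMSO and 100% = high DMSO as cytotoxic control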); settings: HD-MB03 medulloblastoma cells, stronger effect = higher value
# [8] = UWB1.289 ovarian carcinoma cell growth inhibition, synergistic combos for chromothripsis tumors, BGB or cisplatin combos (AID 1671456); settings: UWB1.289 ovarian carcinoma cells, stronger effect = higher value;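 further: cells exposed to compound for four days; 0% = vehicle DMSO and 100% = killing by high DMSO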
# [9] = LFS_MB_2R medulloblastoma cell growth inhibition, synergistic combos for chromothripsis tumors, cisplatin combos (AID 1671457); settings: LFS_MB_2R medulloblastoma cells, stronger effect = higher value;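 further: cells exposed to compound for four days before readout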
# [10] = MDA-MB-436 breast carcinoma cell growth inhibition, synergistic combos for chromothripsis tumors, BGB or cisplatin combos (AID 1671458; call rule not given here;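 further: cells exposed for 96 hours; 0% = vehicle DMSO and 100% = killing by high DMSO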); settings: MDA-MB-436 breast carcinoma growth inhibition, drug combinations, stronger effect = higher value
# [11] = UWB1.289_BRCA1 ovarian cancer growth, cell-based, BGB or cisplatin combinations (AID 1671459); settings: UWB1.289 BRCA1 ovarian carcinoma, drug combinations, stronger effect = higher value
# [12] = human astrocyte viability loss, single and combined drugs, cytotoxicity control for chromothriptic childhood tumor combination screen, cell-based, BGB or cisplatin IC20 combos (AID 1671460); settings: Human astrocytes, drug combinations, stronger effect = higher value;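 further: cells exposed to compounds for 96 hours before viability readout; 0% = vehicle and 100% = killing control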
# [13] = growth inhibition of BT084 medulloblastoma cells, cell-based, ICGC_MB145, cisplatin and BGB IC40 combos (AID 1671461); settings: drug combinations, stronger effect = higher value;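 further: cells exposed to drugs for 96 hours; 0% = vehicle DMSO and 100% = high DMSO full killing control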
# [14] = growth inhibition of RCMB18 medulloblastoma cells, cell-based, cisplatin and BGB IC40 combos (AID 1671462); settings: stronger effect = higher value;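 further: cells exposed to compound for four days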
# [15] = growth inhibition of CRL1545 osteosarcoma cells, cell-based, cisplatin and BGB IC20 combos (AID 1671464); settings: stronger effect = higher value;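 further: cells exposed to compound for 96 hours before readout; 0% = vehicle DMSO and 100% = high DMSO killing control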
# [16] = measured here: combination with BGB IC40, at 0.05 µM
# [17] = measured here: with BGB IC20 combination, at 0.5 µM
# [18] = measured here: with cisplatin IC20 combination, at 0.5 µM
# [19] = measured here: combination with cisplatin, at 0.5 µM
# [20] = measured here: combination with cisplatin, at 5 µM
smiles,measurement,setting,value
COc1cccc2c1C(=O)c1c(O)c3c(c(O)c1C2=O)CC(O)(C(=O)CO)CC3OC1CC(N)C(OC2CCCCO2)C(C)O1 (stereo not drawn),inhibition,"[1]; at 0.5 µM, stronger effect = higher value",-32.3% (inactive)
same,inhibition,"[1]; measured here: combination with BGB IC20, at 0.005 µM",9.11%
same,inhibition,"[1]; measured here: combination with BGB IC40, at 0.005 µM",-11.4%
same,inhibition,[1]; [16],-11.1%
same,inhibition,"[1]; measured here: combination with cisplatin, at 0.5 µM, stronger effect = higher value",-47.4%
same,inhibition,"[1]; measured here: combination with cisplatin, at 5 µM, stronger effect = higher value",110%
same,inhibition,"[2]; BGB combo, at 5 µM",97.2%
same,inhibition,[2]; at 0.5 µM,23.8% (inactive)
same,inhibition,"[2]; cisplatin combo, at 5 µM",99.2%
same,inhibition,[2]; [17],21.1%
same,inhibition,[2]; [18],4.67%
same,inhibition,"[2]; single agent, at 5 µM",99%
same,inhibition,"[3]; BGB IC20 combo, at 0.005 µM",-23.2%
same,inhibition,"[3]; BGB IC40 combo, at 0.005 µM",-47.6%
same,inhibition,"[3]; BGB IC40 combo, at 0.05 µM",94.7%
same,inhibition,[3]; at 0.5 µM,-38.2% (inactive)
same,inhibition,"[3]; cisplatin combo, at 0.05 µM",94.5%
same,inhibition,"[3]; cisplatin combo, at 0.5 µM",-60.7%
same,inhibition,"[3]; cisplatin combo, at 5 µM",-43.3%
same,inhibition,"[3]; measured here: 5 uM single agent, at 5 µM",-14.9%
same,inhibition,[4]; at 0.5 µM,60.2% (inactive)
same,inhibition,[4]; [16],-55.1%
same,inhibition,[4]; [19],53.5%
same,inhibition,[4]; [20],95%
same,inhibition,[5]; at 0.5 µM,56.2% (inactive)
same,inhibition,"[5]; measured here: with BGB IC20, at 0.5 µM",23.4%
same,inhibition,"[5]; measured here: with BGB IC20, at 5 µM",99%
same,inhibition,"[5]; measured here: with cisplatin IC20, at 0.5 µM",91%
same,inhibition,"[5]; measured here: with cisplatin IC20, at 5 µM",99.6%
same,inhibition,"[5]; single agent, at 5 µM",99.2%
same,inhibition,[6]; at 0.5 µM,30.1% (inactive)
same,inhibition,"[6]; measured here: combination with BGB at IC20, at 0.5 µM",85.5%
same,inhibition,"[6]; measured here: combination with cisplatin at IC20, at 0.5 µM",33.2%
same,inhibition,[7]; at 0.5 µM,70.5% (inactive)
same,inhibition,"[7]; measured here: combo with BGB at IC20, at 0.5 µM",69.8%
same,inhibition,"[7]; measured here: combo with cisplatin at IC20, at 0.5 µM",77.2%
same,inhibition,[8]; at 0.5 µM,12.2% (inactive)
same,inhibition,"[8]; measured here: inhibition with BGB combination, at 0.05 µM",26.6%
same,inhibition,"[8]; measured here: inhibition with cisplatin combination, at 0.05 µM",-27.7%
same,inhibition,[9]; at 0.5 µM,-17% (inactive)
same,inhibition,[9]; [19],-2.89%
same,inhibition,[9]; [20],86.3%
same,inhibition,[10]; at 0.5 µM,24.8% (inactive)
same,inhibition,"[10]; measured here: BGB combination, at 0.5 µM",4.22%
same,inhibition,"[10]; measured here: BGB combination, at 5 µM",64.7%
same,inhibition,"[10]; measured here: cisplatin combination, at 0.5 µM",26.1%
same,inhibition,"[10]; measured here: cisplatin combination, at 5 µM",84.5%
same,inhibition,"[11]; BGB combination, concentration series, at 5 µM",94.3%
same,inhibition,[11]; at 0.5 µM,16.1% (inactive)
same,inhibition,"[11]; cisplatin combination, concentration series, at 5 µM",96.5%
same,inhibition,[12]; at 0.5 µM,50% (inactive)
same,inhibition,"[12]; measured here: combo with BGB IC20, at 0.5 µM",42.8%
same,inhibition,"[12]; measured here: combo with cisplatin IC20, at 0.5 µM",39.2%
same,inhibition,[13]; at 0.5 µM,2.98% (inactive)
same,inhibition,"[13]; cisplatin combination, at 0.5 µM",23.2%
same,inhibition,"[13]; cisplatin combination, at 5 µM",-6.21%
same,inhibition,"[13]; measured here: BGB IC40 combination 0.05 uM, at 0.05 µM",-28.8%
same,inhibition,"[13]; single agent, at 5 µM",27%
same,inhibition,[14]; at 0.5 µM,21.9% (inactive)
same,inhibition,"[14]; cisplatin combo, at 5 µM",71.1%
same,inhibition,"[14]; measured here: BGB IC40 combination, at 0.05 µM",-38.8%
same,inhibition,[14]; [19],44.2%
same,inhibition,"[14]; single agent, at 5 µM",71.6%
same,inhibition,[15]; at 0.5 µM,91.3% (active)
same,inhibition,[15]; [17],85.6%
same,inhibition,[15]; [18],94.1%
same,inhibition,"[15]; single agent, at 0.05 µM",-29.5%
same,inhibition,"[15]; single agent, at 5 µM",99.5%

# — PubChem BioAssay
